# Unmarked numbers belong to inactive results. No rule for the calls is given here.
# B1: design_620_fbd04095-bef7-46a9-992d-f2cb8915922f_77_dldesign_0_cycle1_af2pred (protein)
# chain: DAVTAQIKALGAAGVAQARADPENAVAIASRTNAQIWGLILAAGADAAASAVALEATRANAEAVRETTAAAAAAAAAAAAAAAA
# B2: design_620_fbd04095-bef7-46a9-992d-f2cb8915922f_681_dldesign_0_cycle1_af2pred (protein)
# chain: AAAEAAAAAAAAAAAAEAAARAARGREIMVRTVEAIVRQARASPDGLRLARIALRVAESAGDEEAIALARAALAELEAA
# B3: design_620_fbd04095-bef7-46a9-992d-f2cb8915922f_254_dldesign_0_cycle1_af2pred (protein)
# chain: AERLRAAAERLEAAAAATPEAAEAALAEAAALAEEVAAEYPGLGQLILNTLRQAAGLSPEERARAVARQFRALADYL
# B4: design_620_fbd04095-bef7-46a9-992d-f2cb8915922f_1337_dldesign_0_cycle1_af2pred (protein)
# chain: ADAATQAAIDANAAQAERALAAARADPAALPYAQAAIRNLELIAAGASPETQARGLARAEALRAALAAARAAA
# B5: design_619_5728adc2-0aea-404f-92dd-a4575c53f550_2222_dldesign_0_cycle1_af2pred (protein)
# chain: MENLEKAKELLEKAEAYVKAAAASDLATAQALLGQAVAAGQEAVELLKDSPIYPEVSRKVVELIRAGLAAVAAKA
# B6: design_619_5728adc2-0aea-404f-92dd-a4575c53f550_2492_dldesign_0_cycle1_af2pred (protein)
# chain: AIADEIIALARAAAEAADPEESTRLMREAAELAVEKFPELTPEEANAVIGEFLEAAARASPEAAVIATRAAARLGAQLAA
# B7: design_620_fbd04095-bef7-46a9-992d-f2cb8915922f_839_dldesign_0_cycle1_af2pred (protein)
# chain: MSWSEKAAEAAIKRLKELAKKAVSEGGKYAELAAAAARNAALLSYAAGPEMAKKAIKVFKEAAKLYPELAPAMEQAIALIESLL
# B8: design_620_fbd04095-bef7-46a9-992d-f2cb8915922f_868_dldesign_0_cycle1_af2pred (protein)
# chain: MEEERREELRRKAEEYIAQAEALAAQTSPSAQLLVSNLARQARRLAEAGDYEGALEVARAALEGAQAMAAQQ
# B9: design_620_fbd04095-bef7-46a9-992d-f2cb8915922f_329_dldesign_0_cycle1_af2pred (protein)
# chain: SAESQAKAEELLREAFKRITELADAAAKSGTEEELAKAKKEMEEIAEKVEKEAGPGAGELARNYLKTQLAAAKAAIAAAK
# B10: design_620_fbd04095-bef7-46a9-992d-f2cb8915922f_814_dldesign_0_cycle1_af2pred (protein)
# chain: SALSIAQLAASTQAVMKRAAKEVKGELAKKIKEAAKLAATGEKAKEAAALLKEAAKEAPEELKPLVASAAKHAELLVAAS
# B11: design_620_fbd04095-bef7-46a9-992d-f2cb8915922f_592_dldesign_0_cycle1_af2pred (protein)
# chain: SMAEEAARAEKAAAFREQAEAILAQAQANAADAEKLQQLGQQAVELAEEAAALGDQEAAQAALRAAAQINALLVQAQ
# B12: design_620_fbd04095-bef7-46a9-992d-f2cb8915922f_1420_dldesign_0_cycle1_af2pred (protein)
# chain: KQKYVNAIKANAKNLELIAEGAAQVDPALAKEAKAAAEKAKAKAEEAKKSTAEEAAALRKEVQAALAALSRALIAAAA
# B13: design_620_fbd04095-bef7-46a9-992d-f2cb8915922f_328_dldesign_0_cycle1_af2pred (protein)
# chain: DPKAQAQATAETLAKQAKKAATEALKLAKELGDKETAEKMKEIIKKVEELLEKAKKGTAEEAGAAALEILKLLSEARKELEKLKKKA
# B14: design_620_fbd04095-bef7-46a9-992d-f2cb8915922f_1144_dldesign_0_cycle1_af2pred (protein)
# chain: DPARQATINALIKAAAEAAKLGDTALSQAAVEAAVALASAKTQEELDAAQKEADAVLAAAAKRKAAAAAA
# B15: design_620_fbd04095-bef7-46a9-992d-f2cb8915922f_187_dldesign_0_cycle1_af2pred (protein)
# chain: GEARRQFAEDTAAAAKQAAALYAADPEKAQQVKDAADKAVAAAESGEDAQLAGLSAIKVYQALVEAQKAA
# B16: design_620_fbd04095-bef7-46a9-992d-f2cb8915922f_1723_dldesign_0_cycle1_af2pred (protein)
# chain: SAAAQQAAWQTYVDAAAEMSKLRREALASGDPEVKEKAIEEIKALADKAAANPAAAAAAKLAGENMTAALTES
# B17: design_619_5728adc2-0aea-404f-92dd-a4575c53f550_2329_dldesign_0_cycle1_af2pred (protein)
# chain: SALTKKIEEKATKLVEEAAKTTPEEARKLATEALEIAKQSPEALSALAVELLKAAAKATPEVAAVLREVAAQAMRTAIEIARA
# B18: design_620_fbd04095-bef7-46a9-992d-f2cb8915922f_1150_dldesign_0_cycle1_af2pred (protein)
# chain: MRERIEKVEKEAKEAYEATKKAAAAQGEAGKIIAAAADAALKRLEEAAKKAKEALEEGDLESAEKYLKEAEAQLETIKVLKESAE
# B19: design_620_fbd04095-bef7-46a9-992d-f2cb8915922f_1742_dldesign_0_cycle1_af2pred (protein)
# chain: AAAVATAAAQAFLAQAEKNLAAAKAALKAGDYEAAIKHAQAAIGSAQSAKLAAQSAGDAALAAQADKVIAEAKKVLAEAEKALKEA
# B20: design_620_fbd04095-bef7-46a9-992d-f2cb8915922f_36_dldesign_0_cycle1_af2pred (protein)
# chain: AAEEALKKLKELAEKTKKVAEEAGKVNPALAPEADFLSALAEAALNYAKKNAASPDFEKIAKKQLEQIKKALERAEKLLKEAKAQAA
# B21: design_620_fbd04095-bef7-46a9-992d-f2cb8915922f_119_dldesign_0_cycle1_af2pred (protein)
# chain: REAAAEELRRLAEEARRLGEAGTPEVRSMARMMATAMEVIARGGNVELALEALRAAAAGIANDGKFGAEMEELARRAEEAVR
# B22: design_620_fbd04095-bef7-46a9-992d-f2cb8915922f_790_dldesign_0_cycle1_af2pred (protein)
# chain: AKAKELAKKAEKALKAAKEAAKLKPEEAAAKANKELGKVLEAQKKAVEAGAPQEALDKINAVATEIAKIALEAAKAA
# B23: design_620_fbd04095-bef7-46a9-992d-f2cb8915922f_946_dldesign_0_cycle1_af2pred (protein)
# chain: AAALEAARRVAYGQMVLGKMKADEGLKKAESGEDLEGGIKMAEEGLKLAKEYAEYDPVKGGAAAKEIGAKLKKMKELAKKAK
# B24: design_620_fbd04095-bef7-46a9-992d-f2cb8915922f_548_dldesign_0_cycle1_af2pred (protein)
# chain: MNASERVIARAEAIIAEAAALGAAHPAMAGETAAIQALARSAARMARSGEHIEDAEKAVEVAEAMLAATAARAAALAA
# B25: design_619_5728adc2-0aea-404f-92dd-a4575c53f550_1912_dldesign_0_cycle1_af2pred (protein)
# chain: AAQQQAQVAAAATQAVADQTIKVAEELGKYDPELAKKYKEEATKIKKQAQEAAKQGQQGLQQVNQLLSQALELLGEAAKKLREAK
# B26: design_620_fbd04095-bef7-46a9-992d-f2cb8915922f_347_dldesign_0_cycle1_af2pred (protein)
# chain: DAVAAGQALLYAAKSQGYIGKAKKAVKEGKLEEAKEYAEKAEEYAKKSEEYAKQSGDAAVQAQAKKVQEQVKKTKEEVKKAE
# B27: design_619_5728adc2-0aea-404f-92dd-a4575c53f550_2359_dldesign_0_cycle1_af2pred (protein)
# chain: SQAQGELLEAVKYASKAMKLDPALAPQLQQAINLLVRAIVLLAQGDEAQAAEEAKKAAKLFEEAAKKASPEAAKELKKAAKEAEKAI
# B28: design_619_5728adc2-0aea-404f-92dd-a4575c53f550_2217_dldesign_0_cycle1_af2pred (protein)
# chain: DPAAALEKRTAAAMLAQAKAAVDADPALGRQRIANMEQLGKASPALAPYLLPAAEEARAYLAAKEAAAAA
# B29: design_619_5728adc2-0aea-404f-92dd-a4575c53f550_1976_dldesign_0_cycle1_af2pred (protein)
# chain: SPALLAARKAITETAAATINALTDPAAANLVGRAMIQGLQLAQQGEAAGAHAAAAVAALALVEAAAAAARALDAAAA
# B30: design_620_fbd04095-bef7-46a9-992d-f2cb8915922f_846_dldesign_0_cycle1_af2pred (protein)
# chain: AADALAGAKAALNTIKAAETNAKKLDAAGAEAQYKLAKVALESAKVHAAKLGEEGKKIAEEAKKALAATKAVAEAKKAA
# B31: design_620_fbd04095-bef7-46a9-992d-f2cb8915922f_158_dldesign_0_cycle1_af2pred (protein)
# chain: IDTQANLELAKKSFNAALAQARRFAKTDRQAALAALKSAEVYAEAAEAADPAAGEELRKKVEEARKEIEAA
# B32: design_620_fbd04095-bef7-46a9-992d-f2cb8915922f_1739_dldesign_0_cycle1_af2pred (protein)
# chain: AEAAELLAQLQAATAAAQAAAAAGDAAAANAHLAQAVELASQIHRVGDAAQRAQANQLLAQASRAAIAANAAAAA
# B33: design_620_fbd04095-bef7-46a9-992d-f2cb8915922f_1411_dldesign_0_cycle1_af2pred (protein)
# chain: DELTKLAQEAADAAVRAMEAGRYLPLEEANALINEVIKLYQKASEAAVAGKLEEAKKYAKEAKAKAKEIEELAEKRRA
# B34: design_620_fbd04095-bef7-46a9-992d-f2cb8915922f_936_dldesign_0_cycle1_af2pred (protein)
# chain: LTPLEKAEAAKAKADKLYEAAQKATKAEAASLYGEAAVEYAKAAAYYLRAGDAAAAAAAQANLKTAVAKSQALVAA
# B35: design_619_5728adc2-0aea-404f-92dd-a4575c53f550_1938_dldesign_0_cycle1_af2pred (protein)
# chain: AKEEAKKLLEKTKKEAEKAVKEAEAGTPTTAAEQAVKVLEFGKEAVEKARELGDEETAEQIAQVTNEAVAKITKAAIAKAK
# B36: design_620_fbd04095-bef7-46a9-992d-f2cb8915922f_687_dldesign_0_cycle1_af2pred (protein)
# chain: ATAAEAAALRDAGVAAANSAAAAAKAGNTTAAGELLTEAVKLAAQLAALGDEAGAAEVRAAIAASSKTIIAAQAA
# B37: design_619_5728adc2-0aea-404f-92dd-a4575c53f550_2058_dldesign_0_cycle1_af2pred (protein)
# chain: AAVAQSQLQITQNLVAWALSQLTTYGPAQGATIAKAVRDLALAAGLPEAVADELAAGAAGTAAEAKAKGAQAVALAQAAVAA
# B38: design_620_fbd04095-bef7-46a9-992d-f2cb8915922f_1232_dldesign_0_cycle1_af2pred (protein)
# chain: SERHQQLVDFMVAAGQVALTNLAGALRTAEIVARTDPAAAVEGAKKIRELAAKTTPEDAAKMNAVADHALAAAA
# Target: CD276, Q5ZPR3
# Sequence (Q5ZPR3 whole entry): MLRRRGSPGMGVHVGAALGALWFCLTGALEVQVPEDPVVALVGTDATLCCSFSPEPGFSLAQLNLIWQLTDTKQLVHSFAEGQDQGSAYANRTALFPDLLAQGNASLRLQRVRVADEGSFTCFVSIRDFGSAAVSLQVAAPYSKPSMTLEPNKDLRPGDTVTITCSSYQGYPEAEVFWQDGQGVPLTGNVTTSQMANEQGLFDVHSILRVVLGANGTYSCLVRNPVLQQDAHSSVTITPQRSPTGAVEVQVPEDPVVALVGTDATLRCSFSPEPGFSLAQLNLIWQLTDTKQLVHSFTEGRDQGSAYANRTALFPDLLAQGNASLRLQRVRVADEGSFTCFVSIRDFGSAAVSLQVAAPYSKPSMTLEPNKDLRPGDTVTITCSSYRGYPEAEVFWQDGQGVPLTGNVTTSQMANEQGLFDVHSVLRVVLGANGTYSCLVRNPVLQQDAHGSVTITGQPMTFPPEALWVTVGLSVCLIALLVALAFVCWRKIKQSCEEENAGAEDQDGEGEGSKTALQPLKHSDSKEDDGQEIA
row,Binder,binding in a display sort
1,B1,not found
2,B2,not found
3,B3,not found
4,B4,not found
5,B5,not found
6,B6,not found
7,B7,not found
8,B8,not found
9,B9,not found
10,B10,not found
11,B11,not found
12,B12,not found
13,B13,not found
14,B14,not found
15,B15,not found
16,B16,not found
17,B17,binds (active)
18,B18,not found
19,B19,not found

row,Binder,binding in a display sort
1,B20,not found
2,B21,not found
3,B22,not found
4,B23,not found
5,B24,not found
6,B25,not found
7,B26,not found
8,B27,not found
9,B28,not found
10,B29,not found
11,B30,not found
12,B31,not found
13,B32,not found
14,B33,not found
15,B34,not found
16,B35,not found
17,B36,not found
18,B37,not found
19,B38,not found
